Key:
[1] = test system: Vero E6 infected with SARS-CoV-2; assay: morphology score (similarity to uninfected cells); higher = more like uninfected cells; conditions: 24 h
[2] = test system: Vero E6 infected with SARS-CoV-2; assay: SARS-CoV-2 infection rate relative to infected DMSO; higher = more infection, active = 60 or less; conditions: 24 h

Structure (SMILES)	morphology score [1]	SARS-CoV-2 infection rate [2]
Cc1cccc(C)c1NC1=NCCCS1 [xylazine] (10 µM)	0.241	108% (inactive)
COc1ccc(-c2cc3nccn3c(Nc3ncccc3C(N)=O)n2)cc1OC (0.833333 µM)	0.46	27% (active)
CCC(=O)NO (10 µM)	0.00785	112% (inactive)
N#Cc1cnc2cnc(NCc3cccnc3)cc2c1Nc1ccc(F)c(Cl)c1 (10 µM)	0.0314	102% (inactive)
C[C@]1(COc2ccc(N3CCC(Oc4ccc(OC(F)(F)F)cc4)CC3)cc2)Cn2cc([N+](=O)[O-])nc2O1 [delamanid] (10 µM)	-0.0971	110% (inactive)
CN1C[C@H](C(=O)N[C@]2(C)O[C@@]3(O)[C@@H]4CCCN4C(=O)[C@H](Cc4ccccc4)N3C2=O)C[C@@H]2c3cccc4[nH]cc(c34)C[C@H]21 [dihydroergotamine] (10 µM)	-0.0107	104% (inactive)
CCCC(O)C(CC)CO (stereo not given) [2-ethyl-1,3-hexanediol] (0.833333 µM)	-0.095	116% (inactive)
C=C(C)[C@@H]1CC[C@]2(C(=O)O)CC[C@]3(C)[C@H](CC[C@@H]4[C@@]5(C)CC[C@H](OC(=O)CC(C)(C)C(=O)O)C(C)(C)[C@@H]5CC[C@]43C)[C@@H]12 [bevirimat-dimeglumine] (10 µM)	-0.0115	113% (inactive)
Cc1nn(C)c2nc(NNC(=O)Nc3cc(Cl)nc(Cl)c3)cc(C(C)C)c12 (10 µM)	0.0785	108% (inactive)
CC(C)c1ccccc1S(=O)(=O)c1cc(N)c2ncccc2c1[N+](=O)[O-] (10 µM)	0.225	95.5% (inactive)
O=C(O)CNC(=O)c1ccccc1 [hippuric-acid] (10 µM)	-0.0766	109% (inactive)
O=C(CCCN1CCC2(CC1)C(=O)N(Cc1cccc(F)c1)CN2c1ccccc1)c1ccc(F)cc1 [3'-fluorobenzylspiperone] (0.833333 µM)	0.325	103% (inactive)
CCC(=O)NC[C@@H]1C[C@H]1c1cccc2c1CCO2 [tasimelteon] (10 µM)	0.169	98.5% (inactive)
O=C(Nc1ccc([N+](=O)[O-])cc1O)Nc1ccccc1Br (0.833333 µM)	0.0726	103% (inactive)
Cc1cc(C(N)=O)ccc1-n1c(CCC(=O)O)ccc1-c1ccc(-n2ccnc2)cc1 (10 µM)	0.066	89% (inactive)
C[C@H](Cc1ccc2c(c1)OC(C(=O)O)(C(=O)O)O2)NC[C@H](O)c1cccc(Cl)c1 (10 µM)	0.159	93.5% (inactive)
COc1cc2c(cc1OC)[C@@H](Cc1cc(OC)c(OC)c(OC)c1)[N+](C)(CCCOC(=O)CC/C=C/CCC(=O)OCCC[N+]1(C)CCc3cc(OC)c(OC)cc3[C@H]1Cc1cc(OC)c(OC)c(OC)c1)CC2 (stereo not given in full) [mivacurium] (10 µM)	-0.0909	104% (inactive)
COc1cc2c(cc1OC)-c1cc3ccc(OC)c(OC)c3c[n+]1CC2 [palmatine-chloride] (10 µM)	0.189	92% (inactive)
N#Cc1cccc(-c2nc(-c3cccnc3)no2)c1 (10 µM)	0.143	98.5% (inactive)
COc1cc(-c2cc(-c3cccc(O)c3)cnc2N)cc(OC)c1OC (10 µM)	0.51	95% (inactive)

Structure (SMILES)	morphology score [1]	SARS-CoV-2 infection rate [2]
CC(=O)Nc1c(I)c(C(=O)O)c(I)c(N(C)C(C)=O)c1I [metrizoic-acid] (10 µM)	0.0802	108% (inactive)
COc1ccccc1N1CCN(CCCNc2cc(=O)n(C)c(=O)n2C)CC1 [urapidil] (10 µM)	0.088	101% (inactive)
COc1ccc(CCc2nc3cc(-c4c(C)noc4C)ccc3n2C[C@H](C)N2CCOCC2)cc1Cl (0.833333 µM)	-0.0905	113% (inactive)
O=C(O)c1c(Sc2ccccc2)c2cc(Cl)ccc2n1Cc1ccc(Cl)cc1 (10 µM)	0.149	102% (inactive)
COc1cc(C[C@H]2c3cc(OC)c(OC)cc3CCN2C)c(Oc2cc3c(cc2OC)-c2c(OC)c(OC)cc4c2[C@H](C3)N(C)CC4)cc1OC [thaliblastine] (10 µM)	0.443	30.5% (active)
C#C[C@]1(OC(C)=O)CC[C@H]2[C@@H]3CCC4=CC(=NO)CC[C@@H]4[C@H]3CC[C@@]21CC (mixture of isomers) [norgestimate] (10 µM)	0.111	108% (inactive)
CS(=O)(=O)c1ccc(-c2cnc(N)c(C(=O)Nc3ccccc3)n2)cc1 (10 µM)	0.278	87% (inactive)
CC(C)OC(=O)N1CCC(Oc2ncnc3c2cnn3-c2ccc(S(C)(=O)=O)cc2F)CC1 (10 µM)	0.0759	98% (inactive)
CCCc1nc(C(C)(C)O)c(C(=O)O)n1Cc1ccc(-c2ccccc2-c2nnn[nH]2)cc1 [olmesartan] (10 µM)	0.0191	102% (inactive)
c1ccc(-c2ccc(C(c3ccccc3)n3ccnc3)cc2)cc1 (stereo not given) [bifonazole] (10 µM)	0.407	79% (inactive)
Cc1ccc(/C(=C\CN2CCCC2)c2cccc(/C=C/C(=O)O)n2)cc1 [acrivastine] (10 µM)	-0.036	104% (inactive)
CC(NC(C)(C)C)C(=O)c1cccc(Cl)c1 (stereo not given) [bupropion] (10 µM)	0.00981	96.5% (inactive)
COC(=O)c1cc(OC)c2c(c1-c1c(CO)cc(OC)c3c1OCO3)OCO2 [bicyclol] (10 µM)	0.199	88% (inactive)
O=C1NC(=O)C(=Cc2ccc(-c3ccc(F)cc3)o2)S1 (stereo in doubt) (10 µM)	0.0111	112% (inactive)
COc1cccc(-c2cc(F)ccc2[C@H]2Cc3nc(N)nc(C)c3C(=O)N2)n1 (0.833333 µM)	0.125	99% (inactive)
Cc1cccc(C(=O)NCN2CCN(c3ccccc3C#N)CC2)c1 (10 µM)	0.161	102% (inactive)
Cc1ccc(-c2nn(C(C)(C)CNC(=O)c3ncccc3C)c3ncnc(N)c23)cc1 [WEHI-345-analog] (0.833333 µM)	-0.0639	122% (inactive)
C[N+](C)(C)CCCCCC[N+](C)(C)C [hexamethonium] (10 µM)	-0.257	114% (inactive)
CN1CCCCC1Cn1cc(C(=O)c2cc([N+](=O)[O-])ccc2I)c2ccccc21 (stereo not given) (10 µM)	0.612	72.5% (inactive)
CN(C(=O)Cc1ccccc1)[C@H](CN1CCCC1)c1ccccc1 (10 µM)	0.0751	102% (inactive)

Structure (SMILES)	morphology score [1]	SARS-CoV-2 infection rate [2]
CN1CCN(c2ccc(/C=C(\C#N)c3ccccc3Br)cc2)CC1 (10 µM)	-0.13	116% (inactive)
Cc1cc2c(cc1C(F)(F)F)N(C(=O)Nc1ccc(Oc3cccnc3C)nc1)CC2 (10 µM)	0.281	90.5% (inactive)
Brc1ccc(NC2C3CC4CC(C3)CC2C4)cc1 (stereo not given) [bromantan] (10 µM)	-0.111	99.5% (inactive)
O=C1OC2(c3ccc(O)cc3Oc3cc(O)ccc32)c2ccccc21 [fluorescein] (10 µM)	0.0519	110% (inactive)
CCNC(=O)N1CCN(CCCC(c2ccc(F)cc2)c2ccc(F)cc2)CC1 [amperozide] (10 µM)	-0.101	108% (inactive)
C[C@]12CCC(=O)C=C1CC[C@@H]1[C@@H]2CC[C@@]2(C)[C@H]1CC[C@]2(O)C(=O)CO [cortodoxone] (10 µM)	0.0341	98% (inactive)
N[C@@H](C(=O)O)c1nn[nH]n1 (racemic) [tetrazol-5-yl-glycine-(RS)] (10 µM)	0.03	98% (inactive)
CN1C[C@@H](NS(=O)(=O)N(C)C)C[C@@H]2c3cccc4c3c(cn4C)C[C@H]21 [mesulergine] (10 µM)	0.205	93.5% (inactive)
N=C(N)NCCC[C@H](NC(=O)[C@@H]1CCCN1C(=O)[C@@H]1CSSC[C@H](N)C(=O)N[C@@H](Cc2ccc(O)cc2)C(=O)N[C@@H](Cc2ccccc2)C(=O)N[C@@H](CCC(N)=O)C(=O)N[C@@H](CC(N)=O)C(=O)N1)C(=O)NCC(N)=O [vasopressin] (10 µM)	0.0923	95.5% (inactive)
O=C(/C=C/c1ccccc1)NCCO [brolitene] (10 µM)	0.199	93.5% (inactive)
Cc1cc(O)c(-c2ccc([C@@H](C)CN)cc2)c2c1[nH]c(=O)c1sccc12 (0.833333 µM)	-0.046	95% (inactive)
C=CCN1CC[C@]2(C)c3cc(O)ccc3C[C@H]1[C@H]2C (10 µM)	0.112	102% (inactive)
O=c1c(-c2ccc(O)cc2)coc2cc(O)ccc12 [daidzein] (10 µM)	0.126	95% (inactive)
CN(C(=O)Cc1ccc(Cl)c(Cl)c1)[C@H](CN1CCCC1)c1ccccc1 (10 µM)	0.793	21.5% (active)
Nc1ccc(S(=O)(=O)c2ccc(N)cc2)cc1 [dapsone] (10 µM)	-0.179	99.5% (inactive)
CN(NC(=O)CC(=O)NN(C)C(=S)c1ccccc1)C(=S)c1ccccc1 [elesclomol] (10 µM)	0.879	19.5% (active)
NP(N)(=O)NC(=O)c1ccc(F)cc1 [flurofamide] (10 µM)	0.21	94.5% (inactive)
COc1cc2c(cc1OC)CC(=O)N(CCCN(C)C[C@H]1Cc3cc(OC)c(OC)cc31)CC2 [ivabradine] (10 µM)	0.15	112% (inactive)
COc1cc(O)c(C(=O)c2ccccc2)cc1S(=O)(=O)O [sulisobenzone] (10 µM)	-0.0207	109% (inactive)
CC(C)n1nccc1-c1ncccc1COc1cccc(O)c1C=O [voxelotor] (10 µM)	0.188	102% (inactive)
